# In PubChem BioAssay:
# Values joined by “and” are separate entries in the source; they are usually repeats but may differ in a detail not shown here. Identical values can stand only once. Results filed as inconclusive are left out. For part of these data: Measured potencies and affinities stand elsewhere. More than one record can exist for a structure, and the calls need not agree. Active and inactive are the calls of the source. Unless noted, how the calls were made is not given here.
# How the values were obtained:
# [1] = circadian clock period modulators, cell-based, LOPAC library, luminescence reporter (AID 2774); conditions: circadian reporter cells, at 7 µM, actives lie on both sides;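 further: values are relative to mean of DMSO wells on each plate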
# [2] = test system: Hepatitis C virus NS3 helicase; assay: HCV NS3 helicase inhibitors, primary screen, biochemical, fluorescence polarization, LOPAC1280 library (AID 687035; in the data active means inhibition above about 37%); conditions: Purified HCV NS3 helicase, Cy5-dT15 ssDNA binding fluorescence polarization; stronger effect = higher value; concentration not given here
# [3] = Cy5 fluorescence quenching or enhancement artefacts, artefact control for HCV NS3 helicase inhibitor project, biochemical, LOPAC1280 (AID 687037); conditions: Cy5-DNA-NS3h complex fluorescence interference counterscreen
# [4] = molecular target: ATP-dependent translocase ABCB1 (Homo sapiens) (UniProt P08183); assay: MDR1 (ABCB1) efflux transporter inhibition, cell-based (AID 377; in the data active means fluorescence slope change above about 50%); conditions: MDR1-expressing cells, fluorescent substrate accumulation slope; stronger effect = higher value; concentration not given here
# [5] = Cy5 fluorescence interference with SSB-bound oligo, artefact control for HCV NS3 helicase inhibitor project, biochemical, NIH Clinical Collection, E. coli SSB (AID 743268)
# [6] = test system: Hepatitis C virus NS3 helicase; assay: HCV NS3 helicase inhibitors, primary screen, biochemical, fluorescence polarization, NIH Clinical Collection (AID 743270); conditions: NS3 helicase binding to Cy5-dT15 DNA, stronger effect = higher value, concentration not given here
# [7] = molecular target: Single-stranded DNA-binding protein (Escherichia coli (strain K12)) (UniProt P0AGE0); assay: E. coli SSB displacement from DNA, counter-screen for HCV NS3 helicase inhibitor project, biochemical, fluorescence polarization, NIH Clinical Collection (AID 743271; in the data active means inhibition above about 28%); conditions: stronger effect = higher value, concentration not given here
# [8] = fluorescence interference in NS3h assay format, artefact control for HCV NS3 helicase inhibitor project, biochemical, NIH Clinical Collection (AID 743272); conditions: fluorescence interference counterscreen, stronger effect = lower value;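 further: HCV NS3 helicase with a Cy5 labelled single stranded DNA probe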
# [9] = molecular target: NAD(+) hydrolase SARM1 (Homo sapiens) (UniProt Q6SZW1); assay: SARM1 TIR NADase inhibitors, cell lysate, NAD-Glo luminescence (AID 1508614;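 active means compound whose remaining NAD level is above about 45 nM, limit read from the data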); conditions: SAM-TIR HEK293T lysate NADase, at 1 µM, stronger effect = higher value
# [10] = kinase inhibitors against Plasmodium liver-stage infection, cell-based, known kinase inhibitor set, luminescence, hepatoma host viability (AID 624392); conditions: Plasmodium liver stage in hepatoma cells, luciferase luminescence, concentration not given here; liver cell % of control: measured here: host liver cell viability; parasite % of control: stronger effect = lower value;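 further: infected cells incubated roughly two days before readout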
# [11] = polyglutamine-triggered caspase-3 activation inhibitors, cell-based (AID 1583); conditions: polyglutamine-induced caspase-3 activation, cell assay; stronger effect = higher value;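 tested at 10 µM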
# [12] = suppressors of polyQ aggregation in yeast, 75Q-TubU reporter (AID 1593); conditions: Yeast 75Q polyglutamine aggregation reporter
# [13] = rescue of polyQ-huntingtin neuronal dysfunction in worms, whole organism, C. elegans mechanosensory neurons, N-terminal huntingtin (AID 1599); conditions: touch response, stronger effect = higher value
# [14] = inhibitors of mitochondrial cytochrome c release, biochemical, purified mitochondria (AID 1603); conditions: stronger effect = lower value;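 further: mouse liver mitochondria challenged with calcium chloride; signal normalized to the plate average as 100%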
# [15] = inhibitors of polyQ protein aggregation (AID 1604); conditions: polyglutamine-induced protein aggregation inhibition assay; stronger effect = higher value; tested at 2.5 µM
# [16] = enhancers of glutamate uptake in motor neurons, MN-1 cell line (AID 1612); conditions: MN-1 motor neuron cells, stronger effect = higher value;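 further: tested at 1 µM final; 0% = mean of DMSO vehicle wells on each plate; positive means more glutamate uptake than control and negative means less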
# [17] = reducers of polyQ inclusions in PC12 cells, cell-based, NGF-treated PC12, GFPQ80 (AID 1614); conditions: PC12 NGF-treated GFP-polyQ80 inclusion reduction;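 further: lower means fewer inclusions and 0 means no inclusions at all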
# [18] = suppressors of polyglutamine aggregation in yeast, 75Q-TubH (AID 1616); conditions: S. cerevisiae 75Q-TubH polyglutamine aggregation suppression; stronger effect = higher value
# [19] = protection against mutant huntingtin cytotoxicity, PC12 cells, LDH release (AID 1610); conditions: PC12 mutant huntingtin toxicity, final LDH at 4 uM, stronger effect = lower value
# Sequence of ATP-dependent translocase ABCB1 (Homo sapiens) (P08183 whole entry, looked up): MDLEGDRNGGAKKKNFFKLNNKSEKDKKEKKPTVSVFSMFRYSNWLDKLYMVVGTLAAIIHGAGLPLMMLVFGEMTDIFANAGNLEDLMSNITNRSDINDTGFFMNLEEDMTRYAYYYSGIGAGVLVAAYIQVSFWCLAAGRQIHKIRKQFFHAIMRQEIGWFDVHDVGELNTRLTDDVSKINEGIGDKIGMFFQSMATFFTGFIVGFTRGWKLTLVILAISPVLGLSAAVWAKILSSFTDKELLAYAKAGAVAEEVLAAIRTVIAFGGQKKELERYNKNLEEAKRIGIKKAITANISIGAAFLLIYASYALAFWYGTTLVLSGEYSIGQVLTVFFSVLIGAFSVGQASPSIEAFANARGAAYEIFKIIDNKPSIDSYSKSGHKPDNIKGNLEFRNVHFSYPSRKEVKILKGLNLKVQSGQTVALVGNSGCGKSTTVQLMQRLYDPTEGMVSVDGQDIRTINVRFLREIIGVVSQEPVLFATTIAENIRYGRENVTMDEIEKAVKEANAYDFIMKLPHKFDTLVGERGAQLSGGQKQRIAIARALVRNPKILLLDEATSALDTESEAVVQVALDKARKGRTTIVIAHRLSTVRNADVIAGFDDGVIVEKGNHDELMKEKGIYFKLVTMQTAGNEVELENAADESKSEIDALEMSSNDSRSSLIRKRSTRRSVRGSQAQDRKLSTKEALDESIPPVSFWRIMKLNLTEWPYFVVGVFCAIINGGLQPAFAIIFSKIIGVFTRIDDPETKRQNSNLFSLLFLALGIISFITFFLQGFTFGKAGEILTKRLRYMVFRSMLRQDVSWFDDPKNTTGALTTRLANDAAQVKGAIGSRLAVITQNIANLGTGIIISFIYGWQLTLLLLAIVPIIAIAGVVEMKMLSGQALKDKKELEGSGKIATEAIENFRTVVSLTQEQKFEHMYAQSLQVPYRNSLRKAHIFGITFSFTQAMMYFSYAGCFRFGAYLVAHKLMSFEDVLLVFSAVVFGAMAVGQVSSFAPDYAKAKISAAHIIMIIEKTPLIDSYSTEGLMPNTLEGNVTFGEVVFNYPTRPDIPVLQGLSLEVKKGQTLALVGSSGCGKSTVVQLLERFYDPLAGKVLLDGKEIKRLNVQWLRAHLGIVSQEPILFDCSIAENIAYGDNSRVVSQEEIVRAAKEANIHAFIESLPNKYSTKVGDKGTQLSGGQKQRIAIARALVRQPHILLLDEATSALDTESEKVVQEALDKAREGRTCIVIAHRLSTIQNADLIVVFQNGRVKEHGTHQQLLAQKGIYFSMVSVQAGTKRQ
# Sequence of NAD(+) hydrolase SARM1 (Homo sapiens) (Q6SZW1 whole entry, looked up): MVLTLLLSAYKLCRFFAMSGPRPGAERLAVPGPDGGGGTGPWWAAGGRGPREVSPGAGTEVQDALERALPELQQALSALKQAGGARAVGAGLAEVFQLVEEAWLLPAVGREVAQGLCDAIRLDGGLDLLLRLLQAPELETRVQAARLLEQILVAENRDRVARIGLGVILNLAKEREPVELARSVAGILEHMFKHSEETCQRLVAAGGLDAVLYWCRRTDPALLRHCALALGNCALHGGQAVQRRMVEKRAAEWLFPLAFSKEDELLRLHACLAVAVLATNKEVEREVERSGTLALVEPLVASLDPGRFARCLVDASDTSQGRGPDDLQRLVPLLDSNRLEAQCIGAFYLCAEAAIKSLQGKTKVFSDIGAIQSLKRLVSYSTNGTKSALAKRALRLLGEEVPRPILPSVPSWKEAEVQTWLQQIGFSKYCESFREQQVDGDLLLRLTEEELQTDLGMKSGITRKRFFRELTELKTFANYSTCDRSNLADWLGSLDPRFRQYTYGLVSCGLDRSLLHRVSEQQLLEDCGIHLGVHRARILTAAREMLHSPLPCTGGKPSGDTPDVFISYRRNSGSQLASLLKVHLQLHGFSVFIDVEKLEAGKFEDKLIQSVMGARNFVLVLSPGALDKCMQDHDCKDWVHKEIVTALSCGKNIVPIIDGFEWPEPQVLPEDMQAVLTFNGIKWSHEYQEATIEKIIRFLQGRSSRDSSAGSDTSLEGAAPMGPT
compound,measurement,setting,value
CC(C)NC[C@@H](O)c1ccc(O)c(O)c1,period change,[1],-0.08 h (inactive)
same,inhibition,[2],-5% (inactive)
same,fluorescence ratio (interference),[3],0.9 (inactive)
CN1[C@@H](C[C@H](O)c2ccccc2)CCC[C@H]1CC(=O)c1ccccc1,fluorescence slope change,[4],26.3% (inactive)
c1ccc(CNc2ncnc3nc[nH]c23)cc1,fluorescence slope change,[4],11.7% (inactive)
O=C1OC(C(O)CO)C(O)=C1O (centres undefined),fluorescence slope change,[4],10.1% (inactive)
CNc1ncnc2c1ncn2[C@@H]1O[C@H](CO)[C@@H](O)[C@H]1O,fluorescence slope change,[4],64.6% (active)
CNCCC=C1c2ccccc2C=Cc2ccccc21,fluorescence slope change,[4],58% (active)
Nc1nc(=S)c2ncn([C@@H]3O[C@H](CO)[C@@H](O)[C@H]3O)c2[nH]1,fluorescence slope change,[4],59.6% (active)
CCCCC[C@H](O)/C=C/[C@@H]1[C@@H](C/C=C\CCCC(=O)O)[C@@H](O)C[C@H]1O (tested in a mixture with another compound),fluorescence slope change,[4],101% (active)
O=C1OC(CN2CCOCC2)CN1N=Cc1ccc([N+](=O)[O-])o1 (centres undefined),fluorescence slope change,[4],11.7% (inactive)
COc1ccc2cc([C@@H](C)C(=O)O)ccc2c1,fluorescence ratio,[5],0.94 (inactive)
same,inhibition,[6],0.66% (inactive)
same,inhibition,[7],8.27% (inactive)
same,fluorescence ratio,[8],0.94 (inactive)
O=C(c1cccnc1)N1CCOCC1,remaining NAD,[9],10 nM (inactive)
CCN(CC)CCNC(=O)c1c(C)[nH]c(C=C2C(=O)Nc3ccc(F)cc32)c1C,liver cell % of control,[10],117% and 132% and 81.2%
same,parasite % of control,[10],0.0958% (inactive) and 0.227% (active) and 376% (inactive)
CC1(C)S[C@@H]2[C@H](NC(=O)[C@@H](N)c3ccc(O)cc3)C(=O)N2[C@H]1C(=O)O,inhibition,[11],1.98%
same,score,[12],1.39
same,rescue above control,[13],1.27
same,cytochrome c release ratio,[14],1.03
same,inhibition of aggregation,[15],54.5%
same,glutamate uptake change,[16],1.23%
same,inclusion score,[17],2
same,aggregation suppression score,[18],1.15
O=C1NC(=O)C(=Cc2cccc(C(F)(F)F)c2)S1,liver cell % of control,[10],81.5% and 80.8% and 97.3%
same,parasite % of control,[10],0.631% (inactive) and 2.17% (inactive) and 7.31% (inactive)
CCCCCCCCCCCCCCCCCC(=O)OC(CC(=O)O)C[N+](C)(C)C (centres undefined),inhibition,[11],-2.46%
same,score,[12],0.53
same,rescue above control,[13],6.57
same,cytochrome c release ratio,[14],4.04
same,inhibition of aggregation,[15],52.4%
same,normalised LDH release,[19],0.986
same,glutamate uptake change,[16],-11.2%
same,aggregation suppression score,[18],-0.125
same,period change,[1],-0.05 h (inactive)
same,inhibition,[2],-2% (inactive)
same,fluorescence ratio (interference),[3],1 (inactive)
